Data as given in the supplement of paper PMC12340641.
Structures can show the parent of a compound that is named as a salt.

Assays:
[1] = target: IKZF1 (dCK*-IKZF1 fusion in HEK293FT) (UniProt Q13422); assay: inhibition of IKZF1 HTRF signal (DMSO = 0%, pomalidomide 10 uM = 100%); higher = lower IKZF1 protein level; conditions: compound concentration: 5 uM, overnight (~20 h)
Summary of the method: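 After overnight treatment at 37 °C with 5 μM compound in single wells, HEK293FT cells (2000/well, 384-well) stably expressing an IKZF1 fusion were lysed for 30 min at room temperature. A commercial HTRF total-IKZF1 antibody kit was incubated with the lysate overnight, and the time-resolved FRET ratio at 665/620 nm was corrected for background. Data are given as percent inhibition of IKZF1 signal relative, on each plate, to vehicle and a reference degrader, set at 0% and 100% respectively.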

HEK293FT dCK*-only = assay: relative growth in counter assay (no AraC = 100%, AraC + DMSO = 0%); higher = more growth rescue independent of IKZF1; conditions: compound concentration: 5 uM; AraC concentration: 0.3 uM; overnight pretreatment + 4 days AraC
Summary of the method: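 Counter assay in HEK293FT cells expressing dCK* alone (300/well, 384-well). Cells received 5 μM compound 2 h after seeding, then after overnight at 37 °C a nucleoside suicide substrate at 0.3 μM plus medium for 4 days. On day 5, Hoechst 33342-stained nuclei were counted by imaging. Relative growth was normalised per plate to wells without suicide substrate (100%) and substrate plus vehicle (0%).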

HEK293FT dCK*-IKZF1 = assay: relative growth recovery (pomalidomide 10 uM = 100%, DMSO = 0%); higher = more growth rescue (IKZF1 fusion degradation); conditions: compound concentration: 5 uM; AraC concentration: 0.3 uM; overnight pretreatment + 4 days AraC
Summary of the method: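 HEK293FT cells stably expressing a dCK*-IKZF1 fusion (300/well, 384-well) received 5 μM compound 2 h after seeding. After overnight at 37 °C they received a nucleoside suicide substrate at 0.3 μM plus medium for 4 days. On day 5, Hoechst 33342-stained nuclei were counted by whole-well imaging. Growth recovery was normalised per plate to a reference degrader (100%) and vehicle (0%); values are means of duplicates run on different days.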

Chain of IKZF1 (dCK*-IKZF1 fusion in HEK293FT) (Q13422 whole entry, looked up, the tested form may be a part): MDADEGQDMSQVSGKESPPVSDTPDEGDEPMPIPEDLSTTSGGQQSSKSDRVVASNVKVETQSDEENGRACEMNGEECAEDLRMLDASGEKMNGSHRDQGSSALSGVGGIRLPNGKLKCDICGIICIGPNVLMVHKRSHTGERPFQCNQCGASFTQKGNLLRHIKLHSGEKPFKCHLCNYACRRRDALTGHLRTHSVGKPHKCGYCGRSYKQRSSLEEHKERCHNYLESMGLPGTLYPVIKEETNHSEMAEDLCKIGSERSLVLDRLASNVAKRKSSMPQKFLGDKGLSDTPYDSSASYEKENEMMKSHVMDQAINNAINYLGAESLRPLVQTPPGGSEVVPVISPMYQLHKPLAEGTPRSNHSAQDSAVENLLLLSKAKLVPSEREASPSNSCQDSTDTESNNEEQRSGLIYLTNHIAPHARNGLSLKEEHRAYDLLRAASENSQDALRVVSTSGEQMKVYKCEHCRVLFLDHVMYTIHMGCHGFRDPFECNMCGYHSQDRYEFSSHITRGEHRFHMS

Compound	inhibition of IKZF1 HTRF signal [1] [%]	relative growth in counter assay (HEK293FT dCK*-only) [%]	relative growth recovery (HEK293FT dCK*-IKZF1) [%]
Nc1ccc2cc3ccc(N)cc3nc2c1	62.9	-35.1	-15
CC(=O)[C@@]1(O)C=C(O[C@H]2C[C@H](N)[C@H](O)[C@H](C)O2)c2c(c(O)c3c(O)c4ccccc4c(O)c3c2O)C1 [Idarubicin HCl]	87.1	-34.3	-13
Clc1ccc(C(Cn2ccnc2)OCc2csc3c(Cl)cccc23)c(Cl)c1 (stereo unspecified) [Sertaconazole nitrate]	20	-1.47	3.33
CN[C@H]1CC[C@@H](c2ccc(Cl)c(Cl)c2)c2ccccc21 [Sertraline HCl]	18.8	-7.81	-6.62
CCCC(=O)C1CCN(c2ncnc3c2CN(C(=O)c2ccc(-c4ccccc4)cc2)CC3)CC1	-10.8	18	4.94
COC(=O)Nc1nc2cc(C(=O)c3ccc(F)cc3)ccc2[nH]1	-13.6	-8	-4.8
Cc1ccnc(NS(=O)(=O)c2ccc(N)cc2)n1	-32.2	1.25	1.5
CN1CCCC1CCOC(C)(c1ccccc1)c1ccc(Cl)cc1 (stereo unspecified) [Clemastine fumarate]	11	6.63	5.08
Fc1ccc(CNc2ncnc3ccc(F)cc23)cc1 [spautin-1]	8.67	-2.11	5.96
C=C1/C(=C\C=C2/CCC[C@]3(C)[C@@H]([C@H](C)/C=C/[C@H](C)C(C)(C)O)CC[C@@H]23)C[C@@H](O)C[C@@H]1O [Ercalcitriol]	-35	19.8	6.62
CCN(CC)CCCN(c1ccccc1)C1Cc2ccccc2C1 [aprindine]	2.2	4.05	1.23
O=C(c1cc(S(=O)(=O)Nc2ccccc2F)c(F)cc1Cl)N1CCN2CCC[C@@H]2C1	-26	-1.66	-3.52
Cc1ccc2c(Cl)cc(Cl)c(O)c2n1	14	-5.48	0.855
CNC[C@H](O)c1ccc(O)c(O)c1 [Epinephrine (L-(-)-Epinephrine-(+)-Bitartrate)]	-25.3	-10.5	-3.19
CC(C)/N=c1\cc2n(-c3ccc(Cl)cc3)c3ccccc3nc-2cc1Nc1ccc(Cl)cc1	16.2	-8.1	0.915
Cc1ccc(/C=C2\CNC/C(=C\c3ccc(C)cc3)C2=O)cc1	-70	-34.5	-12.6
CC(=O)[C@]1(O)Cc2c(O)c3c(c(O)c2[C@@H](O[C@H]2C[C@H](N)[C@H](O)[C@H](C)O2)C1)C(=O)c1ccccc1C3=O [Idarubicin HCl]	11.7	-34.2	-13
CCc1nc(N)nc(N)c1-c1ccc(Cl)cc1	18	3.95	-0.245
CN(C)CCCN1c2ccccc2Sc2ccccc21	-35.6	5.27	-2.24
Clc1cccc(Cl)c1CSc1nnc(-c2cnccn2)s1 [yoda-1]	3.26	-3.89	-4.05
OC1(c2ccc(Cl)c(C(F)(F)F)c2)CCN(CCCC(c2ccc(F)cc2)c2ccc(F)cc2)CC1	-28.8	-26	-5.21
CC[N+](C)(CC)CCC[n+]1c(-c2ccccc2)c2cc(N)ccc2c2ccc(N)cc21 [propidium-iodide]	58.8	-10.7	-3.16
C[C@H]1COC2=C1C(=O)C(=O)c1c2ccc2c1CCCC2(C)C [Cryptotanshinone]	-30.9	0.04	-0.045
CCCCCCCCCCCC1=C(O)C(=O)C=C(O)C1=O [embelin]	-30.8	-6.94	-3.97

Compound	inhibition of IKZF1 HTRF signal [1] [%]	relative growth in counter assay (HEK293FT dCK*-only) [%]	relative growth recovery (HEK293FT dCK*-IKZF1) [%]
CC(C)N(CCC(=O)c1ccc2ccccc2c1)Cc1ccccc1	-41.5	-2.68	0.035
C=C1C(=O)O[C@@H]2C[C@@]3(C)CCC[C@H](C)C3=C[C@H]12 [alantolactone]	-31.2	-28	-7.37
CC(C)c1ccc(NC(=O)Cn2cnc3c2c(=O)n(C)c(=O)n3C)cc1	12.2	-3.63	-1.03
Clc1ccccc1C(c1ccccc1)(c1ccccc1)n1ccnc1	-36.9	5.96	2.19
Cc1nc(Nc2ncc(C(=O)Nc3c(C)cccc3Cl)s2)cc(N2CCN(CCO)CC2)n1 [Dasatinib]	-54.9	-29	-7.9
Cc1cc(C(C)(C)CC(C)(C)C)ccc1OCCOCC[N+](C)(C)Cc1ccccc1	-17.4	-4.05	5.47
S=C=Nc1ccc(N=C=S)cc1	20.8	3.25	-1.61
CC(=O)c1ccc(S(=O)(=O)NC(=O)NC2CCCCC2)cc1	-56.1	5.07	1.03
CC1(C)CCC2=C(O1)c1ccccc1C(=O)C2=O	-30	-24.5	-10.9
Nc1ncn([C@H]2C[C@H](O)[C@@H](CO)O2)c(=O)n1 [Decitabine]	12	-31.4	-11.4
COc1cc2ncnc(Nc3ccc(F)c(Cl)c3)c2cc1OCCCCCOCCOCCC(=O)N[C@H](C(=O)N1C[C@H](O)C[C@H]1C(=O)NCc1ccc(-c2scnc2C)cc1)C(C)(C)C [Gefitinib-based PROTAC 3]	15.5	41.4	55.5
COC(=O)Nc1nc2cc(C(=O)c3ccccc3)ccc2[nH]1 [Mebendazole]	9.13	-30.6	-10.7
c1ccc(-c2ccc(C(c3ccccc3)n3ccnc3)cc2)cc1 (stereo unspecified)	17.6	3.99	-0.555
Cc1cccc(CCN2CCC(C(=O)c3ccc(NS(C)(=O)=O)cc3)CC2)n1	-18.6	-7.85	-0.45
NC(=O)c1cn([C@@H]2O[C@H](CO)[C@@H](O)[C@H]2O)c2ncnc(N)c2c1=O	-11.4	-10.5	-1.56
O=C1NCN(c2ccccc2)C12CCN(CCCC(c1ccc(F)cc1)c1ccc(F)cc1)CC2 [Fluspirilene]	-2.73	5.04	-0.815
Cc1nnsc1C(=O)Nc1ccc(-n2nc(C(F)(F)F)cc2C(F)(F)F)cc1	-28.9	3.65	0.005
O=C1c2ccccc2C(Cc2ccncc2)(Cc2ccncc2)c2ccccc21	-38.8	-4.37	5.88
CC(C)[C@@H]1CC[C@@H](C)C[C@@H]1P(=O)(c1ccccc1)c1ccccc1	-20.4	3.21	-0.475
C=C(NNC(=S)NNC(=S)Nc1ccccc1Cl)c1ccccn1	0.77	-34.8	-12.8
Oc1c(Cl)cc(Cl)c(Cl)c1Cc1c(O)c(Cl)cc(Cl)c1Cl	-36	-1.16	0.025
COCCOC(=O)C1=C(C)NC(C)=C(C(=O)OC(C)C)C1c1cccc([N+](=O)[O-])c1 (stereo unspecified)	-29.4	-11.4	6.1
CC[C@]1(O)C[C@H]2CN(CCc3c([nH]c4ccccc34)[C@@](C(=O)OC)(c3cc4c(cc3OC)N(C=O)[C@H]3[C@@](O)(C(=O)OC)[C@H](OC(C)=O)[C@]5(CC)C=CCN6CC[C@]43[C@@H]65)C2)C1 [Vincristine Sulfate]	33.3	-33.5	-12.2
